From PubChem BioAssay
This is a sample that favours compounds with a hit; in the whole collection about 1.1% have one here.
MEP2-GFP yeast: yeast TOR pathway MEP2-GFP modulation; S. cerevisiae MEP2-GFP strain, flow cytometry GFP, 3 h; 100% = DMSO control level; GFP response vs DMSO, % at 10 µM; 0.51% of 330,000 active;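 active = GFP response versus DMSO above a set limit, roughly screen mean plus 3 SD, cut at about 180% in these data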;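 note: median GFP fluorescence of the barcode-gated MEP2-GFP cells per well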
RPL19A-GFP yeast: alters RPL19A-GFP fluorescence in TOR pathway yeast screen; S. cerevisiae RPL19A-GFP strain, flow cytometry, 3 h; active compounds read low; percent response vs DMSO, % at 10 µM; 0.3% of 330,000 active;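 active = percent response vs DMSO below 50%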;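 note: median channel GFP fluorescence of the barcoded RPL19A-GFP strain; lower means less RPL19A-GFP as with rapamycin TOR inhibition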
VLA-4 inh: inhibition in a human VLA-4 binding assay | inhibition, % (about 7 µM as worked out from the volumes in the protocol) | VLA-4 expressing cells, ligand binding flow cytometry | 0.2% of 330,000 active | P13612; in the data active = inhibition above about 50%
Target sequence (P13612 whole entry, looked up): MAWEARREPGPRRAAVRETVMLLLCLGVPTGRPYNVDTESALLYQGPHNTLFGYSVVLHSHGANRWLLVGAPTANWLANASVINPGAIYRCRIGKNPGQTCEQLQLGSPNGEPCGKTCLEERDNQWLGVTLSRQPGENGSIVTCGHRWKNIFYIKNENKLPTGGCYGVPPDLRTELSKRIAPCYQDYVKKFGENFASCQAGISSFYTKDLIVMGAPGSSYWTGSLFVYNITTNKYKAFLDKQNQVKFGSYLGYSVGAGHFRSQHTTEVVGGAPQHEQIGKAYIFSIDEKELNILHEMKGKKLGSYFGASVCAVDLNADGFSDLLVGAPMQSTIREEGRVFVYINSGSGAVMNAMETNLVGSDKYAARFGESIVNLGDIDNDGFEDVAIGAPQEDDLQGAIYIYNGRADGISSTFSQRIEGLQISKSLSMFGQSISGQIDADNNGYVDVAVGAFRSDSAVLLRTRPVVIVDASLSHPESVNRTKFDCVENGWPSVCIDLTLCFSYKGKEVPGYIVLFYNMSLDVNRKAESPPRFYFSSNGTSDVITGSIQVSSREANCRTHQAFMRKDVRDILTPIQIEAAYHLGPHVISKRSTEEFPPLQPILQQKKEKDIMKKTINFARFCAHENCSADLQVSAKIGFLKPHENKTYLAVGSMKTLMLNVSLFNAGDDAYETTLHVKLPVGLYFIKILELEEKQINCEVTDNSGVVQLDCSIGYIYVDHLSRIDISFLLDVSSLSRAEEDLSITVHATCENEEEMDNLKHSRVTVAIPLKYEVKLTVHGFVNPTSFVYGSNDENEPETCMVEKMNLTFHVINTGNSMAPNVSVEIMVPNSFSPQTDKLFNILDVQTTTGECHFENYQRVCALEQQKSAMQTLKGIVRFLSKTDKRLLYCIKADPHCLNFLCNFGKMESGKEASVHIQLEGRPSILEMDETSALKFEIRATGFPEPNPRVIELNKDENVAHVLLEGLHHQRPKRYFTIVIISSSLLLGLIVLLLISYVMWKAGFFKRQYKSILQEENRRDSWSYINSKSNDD
AGP1-GFP MLPCN: yeast TOR pathway AGP1-GFP modulation | S. cerevisiae AGP1-GFP multiplex flow cytometry, 3 h; GFP as percent of DMSO wells | GFP response vs DMSO, % at 10 µM | 0.02% of 320,000 active;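 active = GFP response relative to DMSO above a set limit, near screen average plus 3 SD, cut at about 150% in these data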;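 note: median GFP channel fluorescence of the gated AGP1 strain per well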
CIT2-GFP yeast: yeast TOR pathway CIT2-GFP modulation. S. cerevisiae CIT2-GFP strain, flow cytometry, 3 h; 100 means same as DMSO wells. GFP response vs DMSO, % at 10 µM. 0.065% of 320,000 active. AID 2029;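 active = GFP response relative to DMSO above a set limit, near the screen mean plus 3 SD, cut at about 150% in these data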;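 note: ratio of well median GFP fluorescence to mean of DMSO wells on the plate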
LAP4-GFP MLPCN: yeast TOR pathway LAP4-GFP modulation; GFP response vs DMSO, % at 10 µM; S. cerevisiae LAP4-GFP multiplex, flow cytometry GFP, 3 h; median GFP as percent of DMSO wells; 0.34% of 320,000 active;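 active = GFP response vs DMSO above a set limit, about the screen mean plus 3 SD, cut at about 150% in these data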
LAP4-GFP pick2: yeast LAP4-GFP modulation, second cherry pick. shares compounds with LAP4-GFP MLPCN. S. cerevisiae LAP4-GFP strain, flow cytometry GFP, 3 h. AID 2621. 20% of 590 active. GFP response vs DMSO, % at 10 µM;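 active = GFP signal as percent of the solvent control above about 150%, meaning raised reporter expression, limit read from the data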
MEP2-GFP pick2: reconfirmed MEP2-GFP TOR pathway modulator in yeast | shares compounds with LAP4-GFP MLPCN | S. cerevisiae MEP2-GFP strain, flow cytometry GFP, 3 h | GFP response vs DMSO, % at 10 µM | 10% of 590 active | AID 2622;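 active = GFP signal above 150% of the solvent control wells, that is a rise of more than half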;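 note: median channel GFP fluorescence of all gated yeast cells per well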
RPL19A-GFP pick2: yeast RPL19A-GFP TOR reporter modulation, second cherry pick; GFP response vs DMSO, % at 10 µM; S. cerevisiae RPL19A-GFP strain, flow cytometry GFP, 3 h; active compounds read low; 100% means same as DMSO wells; shares compounds with LAP4-GFP MLPCN; 3% of 590 active;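 active = under 65% GFP response relative to DMSO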;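 note: median GFP channel fluorescence per well over the all cells gate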
CIT2-GFP pick2: reconfirmed modulator of CIT2-GFP TOR reporter in yeast; shares compounds with LAP4-GFP MLPCN; S. cerevisiae CIT2-GFP strain, flow cytometry GFP, 3 h; DMSO control wells read 100%; GFP response vs DMSO, % at 10 µM; 8% of 590 active;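 active = GFP response vs DMSO above about 150%, limit read from the data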;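 note: median green fluorescence per well over all gated yeast cells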
AGP1 GFP CP2: second confirmation of modulators of TOR reporter AGP1-GFP in yeast; 590 tested, under 10 active; percent response vs DMSO, % at 10 µM; AID 2643; shares compounds with LAP4-GFP MLPCN; S. cerevisiae AGP1-GFP strain, flow cytometry GFP, 3 h;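 active = over 150 percent of DMSO response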;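 note: median GFP channel fluorescence over all cells without mother daughter split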
s288c autofluor: compound is autofluorescent in yeast s288c cells | shares compounds with LAP4-GFP MLPCN | S. cerevisiae s288c, 520 nm autofluorescence, flow cytometry, 3 h; active compounds read high; zero means same as solvent-only cells | fluorescence change (kMESF span) at 33 µM | 610 tested, under 10 active | AID 2757;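 active = fluorescence span over the dose series, or activity score, above about 33, limit read from the data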
Yeast autofl DR: TOR screen hit shows autofluorescence in yeast s288c | S. cerevisiae s288c parental, compound autofluorescence, flow cytometry, 3 h | fluorescence change (span) at 33 µM | shares compounds with LAP4-GFP MLPCN | 110 tested, under 10 active;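 active = fluorescence change span, or the activity score built from it, above 25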
TORC1 bypass gr: compounds blocking wildtype yeast growth but not TORC1 bypass cells; growth rating (0-3) at 30 µM; 120 tested, under 10 active; shares compounds with LAP4-GFP MLPCN; S. cerevisiae BY4741 spot growth rating, 48-72 h; active compounds read low; AID 504456;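 active = growth rating at most 1 for wild type yeast while the TORC1 bypass strain still grows fully, rated 3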
Large screens that a line does not name were inactive (follow-up assays come after a bar, where shown); [ ] = dose if it differs, or a comment.

N/C(=N\OC(=O)c1ccccc1Cl)c1ccc(Cl)cc1	CIT2-GFP yeast 169 | s288c autofluor inactive
N/C(Cc1ccc(Cl)cc1)=N\OC(=O)c1cccc2ccccc12	LAP4-GFP MLPCN 196 | s288c autofluor inactive | Yeast autofl DR inactive | TORC1 bypass gr inactive
C/C(N=Nc1nc2ccccc2s1)=N\Nc1ccccc1O	none
Cc1cccc(NC(=O)c2ccc(N3C(=O)C4CCCCC4C3=O)cc2)c1C (configuration not stated)	none
O=c1cc(C(F)(F)F)[nH]c2ccc(OC(F)(F)F)cc12	none | LAP4-GFP pick2 inactive | MEP2-GFP pick2 inactive | RPL19A-GFP pick2 inactive | CIT2-GFP pick2 inactive | AGP1 GFP CP2 inactive
CCSc1nnc(NC(=O)c2ccccn2)s1	LAP4-GFP MLPCN 175 | s288c autofluor inactive | Yeast autofl DR inactive | TORC1 bypass gr inactive
O=C(O)CC(=O)Nc1cc(Cl)ccc1O	none | LAP4-GFP pick2 inactive | MEP2-GFP pick2 inactive | RPL19A-GFP pick2 inactive | CIT2-GFP pick2 inactive | AGP1 GFP CP2 inactive
O=C1ON=C(c2ccccc2)/C1=C\c1ccco1	LAP4-GFP MLPCN 218.8 | s288c autofluor inactive | Yeast autofl DR inactive | TORC1 bypass gr inactive
N=c1c(C(=O)NC2CCCC2)cc2c(=O)n3ccccc3nc2n1Cc1ccccc1	none
O=C(c1cc(O)c(O)c([N+](=O)[O-])c1)c1ccccc1F	LAP4-GFP MLPCN 151 | LAP4-GFP pick2 inactive | MEP2-GFP pick2 inactive | RPL19A-GFP pick2 inactive | CIT2-GFP pick2 inactive | AGP1 GFP CP2 inactive
Cc1[nH]n(-c2ccccc2)c(=O)c1C(c1ccccc1[N+](=O)[O-])C(C#N)C#N (configuration not stated)	LAP4-GFP MLPCN 168.4 | s288c autofluor inactive
Cc1cc(C)cc(NC(=O)CN2CCc3cc4c(cc3C2C)OCCCO4)c1 (configuration not stated)	MEP2-GFP yeast 193 | LAP4-GFP pick2 inactive | MEP2-GFP pick2 inactive | RPL19A-GFP pick2 inactive | CIT2-GFP pick2 inactive | AGP1 GFP CP2 inactive
Cc1nc2ccccc2c(=O)n1/N=C/c1ccc(O)cc1O	none
Oc1ccc(COCc2ccccc2)c2cccnc12	LAP4-GFP MLPCN 160 | s288c autofluor inactive
CC1(C)CC(=O)C(C#N)=C(NCCCO)C1	none
CC1CCN(C(=O)CNC(=O)c2ccc(Br)o2)CC1	none
O=C1/C(=C/c2ccncc2)Cc2ccccc21	none
CCOC(=O)CSC1=NC(=O)/C(=C/c2ccc(Br)cc2)S1	LAP4-GFP MLPCN 215.8 | s288c autofluor inactive
CCCCN(CCCNC(=O)c1ccc(CS(=O)(=O)c2ccc(OC)cc2)o1)Cc1ccccc1	none | LAP4-GFP pick2 inactive | MEP2-GFP pick2 inactive | RPL19A-GFP pick2 inactive | CIT2-GFP pick2 inactive | AGP1 GFP CP2 inactive
Brc1ccc(Oc2nsnc2N2CCOCC2)cc1	MEP2-GFP yeast 180.0 | LAP4-GFP pick2 inactive | MEP2-GFP pick2 inactive | RPL19A-GFP pick2 inactive | CIT2-GFP pick2 inactive | AGP1 GFP CP2 inactive
CC(=O)c1cc(C(=O)Nc2ccc3ccccc3c2)c(C)o1	none
CCSc1nnc(NC(=O)c2cnccn2)s1	none
N/C(=N\OC(=O)c1ccc(Cl)cc1Cl)c1ccccc1	LAP4-GFP MLPCN 257 | s288c autofluor inactive
Clc1ccc(N=c2ssnc2Cl)cc1	LAP4-GFP MLPCN 156 | s288c autofluor inactive | Yeast autofl DR inactive | TORC1 bypass gr inactive
CCOc1ccccc1N(CC(=O)NCC1CCCO1)C(=O)CCC(=O)Nc1nccs1 (configuration not stated)	none
N=C1S/C(=C\c2ccco2)C(=O)N1c1nccs1	LAP4-GFP MLPCN 168 | s288c autofluor inactive
Cc1ccc(NC(=O)c2ccc(Cl)c(N3C(=O)C=CC3=O)c2)cc1	RPL19A-GFP yeast 49.6 | s288c autofluor inactive | Yeast autofl DR inactive | TORC1 bypass gr inactive
CCOc1c(Br)cc(/C=C(\C#N)C(=O)NC2CC2)cc1OC	LAP4-GFP MLPCN 154[may fluoresce green] | LAP4-GFP pick2 inactive | MEP2-GFP pick2 inactive | RPL19A-GFP pick2 inactive | CIT2-GFP pick2 inactive | AGP1 GFP CP2 inactive
CCOC(=O)Cn1cc(/C=C/[N+](=O)[O-])c2ccccc21	LAP4-GFP MLPCN 154 | s288c autofluor inactive
CCN(c1ccccc1)S(=O)(=O)c1ccc(OC)c(NC(=O)c2cc(F)c(F)c(F)c2F)c1	LAP4-GFP MLPCN 176.8 | LAP4-GFP pick2 inactive | MEP2-GFP pick2 inactive | RPL19A-GFP pick2 inactive | CIT2-GFP pick2 inactive | AGP1 GFP CP2 inactive
O=S(=O)(Nc1ccc(O)c(NS(=O)(=O)c2ccccc2)c1)c1ccccc1	none
COC(=O)c1cc(S(=O)(=O)N2CCN(c3ccc(OC)cc3)CC2)cn1C	none
Cc1ccc(C(=O)/C=C/C(=O)c2ccc(C)cc2)cc1	VLA-4 inh 68.8, LAP4-GFP MLPCN 167.9 | s288c autofluor inactive
CC(C)C[C@@H](CO)N1CCN(Cc2ccc([N+](=O)[O-])cc2)CCC1=O	none
